PubChem BioAssay AID1159580 (chemical genetic matrix, 2015)
About 2,000 (36%) of roughly 5,500 compounds were called active. Another 18% or so got no clear call; they are omitted. No stated cut-off is given here; in the data, active means normalized growth mostly below about 0.91 (no sharp cut-off); inconclusive means no clear call, values can overlap the other calls; inactive means mostly above about 0.92. The list shows a part of the results.

Assay: chemical genetic growth profiling, strain panel (AID 1159580);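 further: tested at 20 µM; growth read once vehicle control cultures reached saturation at 30 °C; 1 = growth at the plate median or of vehicle wells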
Conditions: S. cerevisiae deletion strains, growth OD

Measured: normalized growth

CCN1CCC[C@H]1CNC(=O)c1c(OC)ccc(I)c1O
inactive: locus YAL040C, strain CLN3, stronger effect = lower value 1.01 | locus YCL061C, strain MRC1 (second series), stronger effect = lower value 1 | locus YDR150W, strain NUM1, stronger effect = lower value 0.986 | locus YDR363W, strain ESC2, stronger effect = lower value 1.01 | locus YER002W, strain NOP16, stronger effect = lower value 0.996 | locus YGR229C, strain SMI1, stronger effect = lower value 0.92 | locus YJR075W, strain HOC1, stronger effect = lower value 0.984 | locus YMR307W, strain GAS1, stronger effect = lower value 1 | locus YNL175C, strain NOP13, stronger effect = lower value 1 | locus YNL197C, strain WHI3, stronger effect = lower value 1.02 | locus YNL224C, strain SQS1, stronger effect = lower value 1.01 | locus YNL322C, strain KRE1, stronger effect = lower value 0.996 | locus YOR083W, strain WHI5 (second series), stronger effect = lower value 0.974 | locus YPL055C, strain LGE1, stronger effect = lower value 0.972 | locus YPL241C, strain CIN2, stronger effect = lower value 0.998
